In PubChem BioAssay (NCI):
About 79,000 compounds went through this panel and 15% of them were active in at least one assay; those are over-represented in the sample as a whole. A number with no mark means an inactive call. Calls of active or inactive are those of the source. Rule as the data show it: active = growth inhibition above about 70%; inactive = the rest.

Columns and labels:
[1] = NCI Yeast Anticancer Drug Screen. Data for the rad50 strain (AID 155);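 also: 0% = growth of vehicle-only cultures of the same strain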; conditions: S. cerevisiae rad50 strain growth inhibition, hits give high values
Method in brief: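 Genetically altered yeast (DNA repair pathway); compound treatment; growth inhibition vs vehicle ctrl.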

[2] = NCI Yeast Anticancer Drug Screen. Data for the mec2-1 strain (AID 157); conditions: S. cerevisiae mec2-1 strain, hits give high values
Method in brief: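 mec2-1 yeast strain, carrying an alteration in DNA damage repair or cell cycle control, was exposed to compounds; growth inhibition was measured relative to vehicle-treated controls.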

[3] = NCI Yeast Anticancer Drug Screen. Data for the sgs1 mgt1 strain (AID 161);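 also: 0% = growth of cultures given vehicle only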; conditions: S. cerevisiae sgs1 mgt1 strain, hits give high values
Method in brief: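 This yeast growth screen uses a strain with defined DNA-repair lesions; compound-treated growth is compared with vehicle-treated growth.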

[4] = NCI Yeast Anticancer Drug Screen. Data for the cln2 rad14 strain (AID 165);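 also: 0% = growth equal to vehicle treated cultures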; conditions: S. cerevisiae cln2 rad14 strain, hits give high values
Method in brief: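 Yeast carrying cln2 and rad14 alterations (cell cycle control and DNA damage repair) were exposed to compounds. Growth inhibition was measured against vehicle-treated controls.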

[5] = NCI Yeast Anticancer Drug Screen. Data for the bub3 strain (AID 167); conditions: S. cerevisiae bub3 mutant strain, hits give high values
Method in brief: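 Yeast carrying a defined mutation is treated with each compound, and growth is compared with that of vehicle-exposed cells to give inhibition.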

[6] = NCI Yeast Anticancer Drug Screen. Data for the mlh1 rad18 strain (AID 175); conditions: S. cerevisiae mlh1 rad18 strain growth inhibition, hits give high values
Method in brief: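 Growth inhibition of the yeast strain was measured after compound exposure and expressed relative to vehicle-treated controls. The strain carries defined defects in DNA damage repair.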

[7] = at 5.0 µM (retest, dose inferred, filed as 0.5)
[8] = at 50.0 µM (retest, dose inferred, filed as 5.0)

| Structure (SMILES) | growth inhibition [1, 7] | growth inhibition [1, 8] | growth inhibition ([1]; at 50.0 µM) | growth inhibition [2, 7] | growth inhibition [2, 8] | growth inhibition ([2]; at 50.0 µM) | growth inhibition [3, 7] | growth inhibition [3, 8] | growth inhibition ([3]; at 50.0 µM) | growth inhibition [4, 7] | growth inhibition [4, 8] | growth inhibition ([4]; at 50.0 µM) | growth inhibition [5, 7] | growth inhibition [5, 8] | growth inhibition ([5]; at 50.0 µM) | growth inhibition [6, 7] | growth inhibition [6, 8] | growth inhibition ([6]; at 50.0 µM) |
| --- | --- | --- | --- | --- | --- | --- | --- | --- | --- | --- | --- | --- | --- | --- | --- | --- | --- | --- |
| COc1ccc2nc3cccc([N+](=O)[O-])c3c(NCCN(C)C)c2c1 | 86% (active) | 95% (active) | 80% (active) | 95% (active) | 98% (active) | 88.5% (active) | 87% (active) | 74% (active) | 84.5% (active) | 92% (active) | 97% (active) | 83% (active) | 36% | 96% (active) | 82.2% (active) | 92% (active) | 97% (active) | 79.6% (active) |
| C/C(=N\NC(=S)N1CCC(C)CC1)c1ncccn1 | -4% | 98% (active) | 99.2% (active) | -5% | 99% (active) | 99.2% (active) | 0% | 98% (active) | 99.3% (active) | -7% | 98% (active) | 98.8% (active) | -1% | 98% (active) | 99.3% (active) | -4% | 99% (active) | 98.9% (active) |
| CC(=O)c1c(O)c2cccc3c2n(c1=O)CCC3 | 26% | 99% (active) | 97.2% (active) | -13% | 99% (active) | 91.6% (active) | 4% | 98% (active) | 94.9% (active) | 3% | 98% (active) | 71.3% (active) | -2% | 99% (active) | 84.4% (active) | 11% | 98% (active) | 95.3% (active) |
| Cc1c(C(=O)O)nc(C(Br)(Br)Br)[nH]c1=O | 6% | 8% | 54.2% | 20% | 17% | 4.85% | 2% | 26% | 71.3% (active) | 1% | 0% | 14.7% | 4% | 2% | 1.5% | 6% | 27% | 53% |
| c1ccc2c(c1)Cc1cc3ccccc3nc1-2 | 13% | 97% (active) | 96.5% (active) | 18% | 97% (active) | 86.5% (active) | 13% | 98% (active) | 87.1% (active) | -9% | 90% (active) | 92% (active) | 10% | 94% (active) | 89.7% (active) | 28% | 99% (active) | 97.2% (active) |
| C[C@H]1CC[C@@H]2[C@@H](C)[C@H]3[C@H](C[C@H]4[C@@H]5CC=C6C[C@@H](O)CC[C@]6(C)[C@H]5CC[C@]34C)N2C1 | 27% | 98% (active) | 58% | 28% | 99% (active) | 93.5% (active) | 44% | 99% (active) | 93.2% (active) | 28% | 98% (active) | 91.2% (active) | 48% | 99% (active) | 93% (active) | 56% | 98% (active) | 86.6% (active) |
| Ic1[nH]c(I)c(I)c1I | 13% | 97% (active) | 95.2% (active) | 16% | 98% (active) | 95% (active) | 10% | 95% (active) | 97% (active) | -2% | 96% (active) | 94.3% (active) | 14% | 98% (active) | 96.7% (active) | 11% | 95% (active) | 92.7% (active) |
| CCCC(C(=O)OCCNC1CCCCC1)c1ccccc1 (configuration not stated) | 2% | 18% | 71.3% (active) | -13% | 14% | 11.9% | 0% | 37% | 63.3% | -38% | 47% | 35.1% | -4% | 69% | 28.5% | 2% | 18% | 55.2% |
| CC(C)C1=CC(=O)C(C)(C2C(O)CC3(C)C4CC=C5C(CCC(O)C5(C)C)C4(C)C(=O)CC23C)O1 (configuration not stated) | 65% | 80% (active) | 73.2% (active) | 78% (active) | 87% (active) | 74.5% (active) | 64% | 74% (active) | 68.8% | 54% | 83% (active) | 75% (active) | 78% (active) | 86% (active) | 62.2% | 85% (active) | 89% (active) | 69.4% |
| O=c1cc(N=Nc2ccc(Cl)c(Cl)c2)[nH]c(=O)[nH]1 | 37% | 95% (active) | 85.8% (active) | 25% | 97% (active) | 86.6% (active) | 54% | 97% (active) | 88.7% (active) | 32% | 97% (active) | 89.5% (active) | 73% (active) | 97% (active) | 86.8% (active) | 41% | 96% (active) | 82% (active) |
| Nc1ccc(C(=O)/C=C/c2ccccc2O)cc1 | -3% | 37% | -21.9% | -5% | 2% | 28.1% | 15% | -1% | -9% | -19% | -14% | 2.4% | -19% | 23% | -15.8% | -6% | -1% | -1.15% |
| COc1cccc2c1OC(c1cccc3ccccc13)C([N+](=O)[O-])=C2 (configuration not stated) | 49% | 75% (active) | 62.3% | 32% | 67% | 62.1% | 39% | 70% (active) | 61.4% | 22% | 62% | 47% | 47% | 74% (active) | 54.8% | 49% | 81% (active) | 58.8% |
| Nc1ccc2nc3ccccc3nc2c1 | -11% | 95% (active) | 97% (active) | -11% | 60% | 81% (active) | -22% | 77% (active) | 64.8% | -10% | 44% | 74% (active) | -4% | 78% (active) | 75.8% (active) | 4% | 90% (active) | 88.4% (active) |
| CCCCCCCCCCCCCCCC1(OC)C[N+](C)(C)CCO1 (configuration not stated) | 99% (active) | 99% (active) | 99.5% (active) | 100% (active) | 100% (active) | 99.7% (active) | 99% (active) | 100% (active) | 99.7% (active) | 100% (active) | 100% (active) | 99.5% (active) | 99% (active) | 99% (active) | 99.7% (active) | 99% (active) | 100% (active) | 99.7% (active) |
| CCCCCCCCCCCC(C)N (configuration not stated) | 15% | 83% (active) | 99% (active) | 4% | 78% (active) | 99.5% (active) | 4% | 91% (active) | 98.7% (active) | 12% | 25% | 98% (active) | 11% | 86% (active) | 99.2% (active) | 2% | 74% (active) | 98.1% (active) |
| O=[N+]([O-])C(=C(Nc1ccccc1)Nc1ccccc1)/C(Cl)=C(\Cl)Br | -7% | 99% (active) | 98.7% (active) | 11% | 99% (active) | 99.5% (active) | 6% | 99% (active) | 99.3% (active) | 22% | 99% (active) | 99.3% (active) | -11% | 99% (active) | 99.2% (active) | 32% | 99% (active) | 99.2% (active) |
| COc1cc(Cc2n[nH]c(=S)n2-c2ccccc2)c(S(=O)(=O)N2CCOCC2)cc1OC | 4% | 1% | -10.2% | -2% | -5% | -5.2% | 9% | -6% | -0.7% | 1% | 0% | 82.7% (active) | -3% | 7% | -32% | -2% | -62% | 11.4% |
| CCOC1=C(c2ccccc2)Sc2ccc(C)cc2C1c1ccc(C)cc1 (configuration not stated) | 15% | 35% | 60.2% | 0% | 76% (active) | 78.2% (active) | 10% | 81% (active) | 95.3% (active) | -4% | 51% | 13.1% | -3% | 61% | 90% (active) | -2% | 81% (active) | 82.9% (active) |
| C/C(=N\N(C)C(=S)Nc1ccccc1)c1ccccn1 | -2% | 11% | 93.5% (active) | -4% | 9% | 63.2% | -6% | 22% | 71.7% (active) | -5% | -18% | 54.9% | -12% | 36% | 82% (active) | -10% | 65% | 61.8% |
